The record followed here is PubChem BioAssay (NCI).

SMILES strings stand for the structures. The panel holds about 83,000 compounds, 20% with a hit somewhere; the sample as a whole holds those more often.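 Plates (96-well) were seeded with cells, treated with compound at one concentration, and incubated for 48 hours before percent growth was determined.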 Calls of active or inactive are those of the source.

The experiment relates to SK-MEL-5 melanoma. Briefly: NCI-60 one-dose screen, 48 h (100 = growth as untreated, 0 = no growth, -100 = all killed). The note with it: 10 µM unless noted. Here is the method:
Growth inhibition of the SK-MEL-5 human tumor cell line is measured as a screen for anti-cancer activity. Cells are grown in 96 well plates and exposed to the test compound for 48 hours. Compounds are tested at a single concentration, which is 10^-5 M for most compounds. The reported endpoint is percent growth (GI% or GIPRCNT), where numbers from 0 - 100% represent growth inhibition, and numbers from -100% - 0 represent cell death. For example, a value of 40 represents 60% growth inhibition. A value of 0 means no net growth occurred over the course of the experiment. A value of -40 indicates 40% of cells at the beginning of the experiment died by the end of the experiment. A value of -100 means all cells are dead at the end of the experiment.
NCI-60 Human Tumor Cell Lines Screen was performed using the standard one-dose NCI protocol, which is described in more detail at https://dtp.cancer.gov/discovery_development/nci-60/default.htm.
Compounds with GIPRCNT values below 10 were considered active. Activity score was based on GIPRCNT using the following formula: […]
Score is 0 for GIPRCNT values of 100 or above, 50 for GIPRCNT values of 0, and 100 for GIPRCNT values of -100.
For the molecule `C1CCN(c2nc(N3CCCCC3)nc(N3CCOCC3)n2)CC1`, the growth is 101% (inactive).

`O=S(=O)(c1ccccc1)n1cc2c(c1-c1ccccc1)CCc1sc(Nc3ccccc3)nc1-2`: the growth was 88.3% (inactive).

Turning to `O=c1c2cc(F)ccc2sc2c(NCCN3CCCC3)nc3ccccc3c12`, the growth was 79.7% (inactive).

Take `CCN(CCO)CCNc1ccc(C)c2sc3cc(Cl)ccc3c(=O)c12`: the growth is -94.3% (active).

As for `COc1ccc(-n2c(C(O)c3ccccc3)nn(CN3CCOCC3)c2=S)cc1` (stereo not given), the growth was 112% (inactive).

`OC(c1ccccc1)c1nnc(SCc2ccccc2)n1Cc1ccccc1` (stereo not given): the growth was 96.7% (inactive).

In the case of `CCCC(c1nnnn1C1CCCCC1)N1CCN(C(=O)c2ccco2)CC1` (stereo not given), the growth was 47.1% (inactive).

For `Clc1ccc(Oc2ccc(Nc3ncnc4onc(-c5ccccc5)c34)cc2)c(Cl)c1`, the growth was 93.4% (inactive).

Consider `CC(=O)O[C@@H]1/C=C/C(=O)N[C@@H](C)CCC/C=C/[C@@H]2CCC[C@H]21`, for which the growth is 101% (inactive).

Consider `CCOC(=O)c1ccc2[nH]c(-c3ccccc3)cc(=O)c2c1`, for which the growth is 103% (inactive).

Turning to `O=NN(C(=O)NC1CCC(C(=O)O)CC1)C1CCC(C(=O)O)CC1` (stereo not given), the growth was 104% (inactive).

Take `Cc1ccc2c(n1)C(=O)C(Oc1ccc(Br)cc1)=CC2=O`: the growth was 93.6% (inactive).

As for `Nc1nc(Nc2cccc(F)c2)nc2ccccc12`, the growth is 16% (inactive).

For the molecule `COc1ccc(Cn2c(Br)c3c(c2-c2cc(OC)c(OC)c(OC)c2)CCc2sc(NC(=O)c4ccc(OC)cc4)nc2-3)cc1`, the growth was 86.7% (inactive).

For `O=C(Nc1ccc(F)cc1F)c1cc(Cl)ccc1O`, the growth is -67.5% (active).

`Cn1cc([C@@H]2Nc3ccc4[nH]ncc4c3[C@H]3[C@H]4CCC(C4)[C@H]32)c(C(F)(F)F)n1`: the growth was 30.5% (inactive).

`COc1ccc(Br)c(/C=C2\SC(=Nc3ccc(O)cc3)NC2=O)c1`: the growth is 90.3% (inactive).

With `Cc1ccc(S(=O)c2ccc([N+](=O)[O-])c3nonc23)cc1` (stereo not given), the growth was 100% (inactive).

As for `Nc1nonc1-n1nncc1-c1cccnc1`, the growth is 106% (inactive).

In the case of `O=C1c2cc(Br)ccc2Oc2cc([N+](=O)[O-])ccc2N1c1ccc(I)cc1F`, the growth is 99.2% (inactive).

In the case of `O=Cc1c(OCc2cnnn2CC(=O)Nc2ccc(Br)cc2)ccc2ccccc12`, the growth is 93.9% (inactive).

With `O=C(NCCCN1CCC(N2CCCCC2)CC1)C1=Cc2cc(Br)ccc2OC1`, the growth is 68% (inactive).

In the case of `O=S1(=O)N(Cc2ccccc2)[C@@H](Cc2ccccc2)[C@H](O)[C@H](O)[C@H](Cc2ccccc2)N1Cc1ccccc1`, the growth is -1.02% (active).

Turning to `O=C(NC1CCN(Cc2ccccc2)CC1)c1cc2nc(-c3ccc(Cl)s3)cc(C(F)(F)F)n2n1`, the growth was 89.1% (inactive).

With `CCCCC1COc2cccc3c2N1C=C/C3=C\C(=O)N(C)c1ccccc1` (stereo not given), the growth was 13.4% (inactive).

Take `Nc1ccn(C2O[C@H](CO)[C@@H](O)[C@H]2O)c(=O)n1` (stereo not given in full): the growth is 89.9% (inactive).

Regarding `CCN1C(=O)N(CC)C2Nn3c(s/c(=C\c4ccccc4F)c3=O)=NC21` (stereo not given), the growth was 33.9% (inactive).

As for `COc1cc(/C=C2\CCC/C(=C\c3cc(CN4CCCCC4)c(O)c(OC)c3)C2=O)cc(CN2CCCCC2)c1O`, the growth is 92.6% (inactive).

As to `O=C1Nc2ccccc2/C1=C/c1cccs1`, the growth is 85.9% (inactive).

Take `CN1CCN(Cc2ccc(NC(=O)c3cncc(C#Cc4nc(N)nc5[nH]ncc45)c3)cc2C(F)(F)F)CC1`: the growth was 90.2% (inactive).

For `CN1CCN(c2nc(Nc3ccc(O)cc3)nc3ccccc23)CC1`, the growth was 46.1% (inactive).

Turning to `COc1cc(/C=C/C(=O)c2ccc(Cl)cc2)cc(CN2CCCCC2)c1O`, the growth was 90.7% (inactive).

Regarding `COc1c2ccoc2c(/C=C/C=O)c2oc(-c3ccccc3)cc(=O)c12`, the growth was 48.6% (inactive).

With `Cc1ccc2[nH]c(=O)cc(-n3nncc3Cn3c4ccccc4c4ccccc43)c2c1`, the growth is 94.5% (inactive).

As to `c1ccc(-c2ccc(-c3nc4ccccc4[nH]3)cc2)cc1`, the growth is 100% (inactive).

For the molecule `Cc1[nH]c2ccccc2c(=O)c1CC=C(Cl)Cl`, the growth was 72.2% (inactive).

With `COc1ccc(Nc2nc(N/N=C/c3ccc(O)cc3)nc(Nc3ccc([N+](=O)[O-])cc3)n2)cc1`, the growth was 104% (inactive).

As for `C#CCn1cc(C=C2C(=O)N(C)C(=O)N(C)C2=O)c2cc(Cl)ccc21`, the growth is 99.5% (inactive).

`Cc1cccc2c(=O)c3c(sc12)c(N1CCNCC1)nc1ccccc13`: the growth was 80.2% (inactive).

`CCN1CCN(C(=S)SCC(=O)Nc2nc3ccc(C)cc3s2)CC1`: the growth was 97.5% (inactive).
